Assay results reported in PubChem BioAssay AID1540 (National Center for Advancing Translational Sciences (NCATS), 2009).
“And” between values parts separate entries of the source, which are not always exact repeats. Equal values may be shown once. Inconclusive results are not listed. Where a structure was tested more than once in an assay, its records may differ in their call. The source made the active and inactive calls. Calls come from the whole dose curve; as a rule, active = well fitted activation curve with a large enough effect; inconclusive = small, poorly fitted or top-dose-only effect, or effect the other way; inactive = flat fitted curve, though single readings scatter.

Target: Pyruvate kinase PKM (Homo sapiens) (UniProt P14618)
Assay: Secondary assay for Activators of Human Pyruvate Kinase M2 isoform
Details: purified hPK-M2, LDH-coupled NADH fluorescence kinetic; series mostly up to 57.5 µM
Description: Confirmatory assay NIH Chemical Genomics Center [NCGC] Matthew G. Vander Heiden, M.D., Ph.D. [Harvard Medical School, 77 Avenue Louis Pasteur, Boston, MA 02115] NCGC Assay Overview: Human pyruvate kinase muscle 2 (hPK-M2)enzyme was supplied as a highly purified (>95% pure) preparation from Harvard Medical School and a secondary assay was used to evaluate compounds. This assay couples the formation of pyruvate from hPK-M2 using lactate dehydrogenase (LDH) and NADH. The depletion of NADH is followed in a fluorescent-based kinetic assay that follows the formation of pyruvate to lactate, as catalyzed LDH (described by Hannaert et al., 2002)1 Pyruvate kinase substrates, PEP and ADP, were present in the assay at 0.1 mM and 4 mM respectively. In this kinetic assay initial rates were determined by following the fluorescence of NADH depletion.
NCGC Assay Protocol Summary: Three uL of substrate mix (final concentration, 50 mM Tris-Cl pH 8.0, 200 mM KCl, 15 mM MgCl2, 0.1 mM PEP, 4.0 mM ADP, and 0.2 mM NADH) was dispensed into black-solid 1536 well plates. 23 nL of compounds were delivered by a pin tool and 1 uL of enzyme mix (final concentrations, 10 nM hPK-M2 and 1 uM of LDH) was added. Plates were immediately placed in ViewLux (Perkin Elmer) and NADH fluorescence was determined at 30 second exposure intervals for between 3 and 6 minutes. Data were normalized to the uninhibited and EC100 activation using known activators such as fructose-bis-phosphate.

Pyruvate kinase PKM (Homo sapiens), sequence (P14618 whole entry, looked up, canonical isoform): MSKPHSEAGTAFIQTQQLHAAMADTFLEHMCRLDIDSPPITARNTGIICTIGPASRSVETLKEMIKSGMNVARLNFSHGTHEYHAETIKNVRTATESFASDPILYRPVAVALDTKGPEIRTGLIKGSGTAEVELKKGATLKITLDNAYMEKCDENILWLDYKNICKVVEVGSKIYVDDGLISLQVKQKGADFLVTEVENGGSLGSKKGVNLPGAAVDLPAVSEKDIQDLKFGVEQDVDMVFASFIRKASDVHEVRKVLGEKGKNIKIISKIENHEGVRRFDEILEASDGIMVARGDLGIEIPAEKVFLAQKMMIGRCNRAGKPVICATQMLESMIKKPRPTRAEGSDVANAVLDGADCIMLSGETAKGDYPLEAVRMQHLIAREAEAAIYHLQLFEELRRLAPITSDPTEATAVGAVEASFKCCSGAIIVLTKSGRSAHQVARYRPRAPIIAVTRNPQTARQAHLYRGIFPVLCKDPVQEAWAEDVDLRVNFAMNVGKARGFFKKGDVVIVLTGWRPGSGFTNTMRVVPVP

Row | Structure (SMILES) | Potency
1 | CCn1c2cc(C)sc2c2cnn(Cc3ccccc3F)c(=O)c21 | 5010 nM (active)
2 | O=C1CN(S(=O)(=O)c2c(F)cccc2F)CCN1S(=O)(=O)c1ccc2c(c1)OCCO2 | 2510 nM (active)
3 | CC(=O)Nc1ccc(S(=O)(=O)N2CCCN(S(=O)(=O)c3ccc4c(c3)OCCO4)CC2)cc1 | 2590 nM (active)
4 | C=CCc1cc(F)c(S(=O)(=O)N2CCN(S(=O)(=O)c3ccc4c(c3)OCCO4)CC2)cc1F | 2000 nM (active)
5 | Cc1nc2ccc(S(=O)(=O)N3CCN(S(=O)(=O)c4c(F)cccc4F)CC3)cc2s1 | 631 nM (active)
6 | Nc1cccc(S(=O)(=O)N2CCN(S(=O)(=O)c3ccc4c(c3)OCCO4)CC2)c1 | 146 nM (active)
7 | Cc1cc2c(s1)c1cnn(Cc3ccc(C(F)(F)F)cc3)c(=O)c1n2C | 2240 nM (active)
8 | COc1ccc(Cn2ncc3c4sc(C)cc4n(C)c3c2=O)cc1 | 199 nM (active)
9 | O=S(=O)(c1ccc2c(c1)OCCO2)N1CCN(S(=O)(=O)c2c(F)ccc(O)c2F)CC1 | 355 nM (active)
10 | Cc1cc2c(s1)c1cnn(Cc3cccc(Cn4ncc5c6sc(C)cc6n(C)c5c4=O)c3F)c(=O)c1n2C | 35500 nM (active)
11 | C=Cc1cc(F)c(S(=O)(=O)N2CCN(S(=O)(=O)c3ccc4c(c3)OCCO4)CC2)cc1F | 2000 nM (active)
12 | COc1cc(F)c(S(=O)(=O)N2CCN(S(=O)(=O)c3cccc(NC(C)=O)c3)CC2)c(F)c1 | 1030 nM (active)
13 | CC(=O)Nc1cccc(S(=O)(=O)N2CCN(S(=O)(=O)c3c(F)cccc3F)CC2)c1 | 14600 nM (active)
14 | O=S(=O)(c1ccc2c(c1)OCCCO2)N1CCN(S(=O)(=O)c2c(F)cccc2F)CC1 | 501 nM (active)
15 | Cn1c2cc(Br)sc2c2cnn(Cc3c(F)cccc3F)c(=O)c21 | 631 nM (active)
16 | COc1cc(F)c(S(=O)(=O)N2CCN(S(=O)(=O)c3cccc(N)c3)CC2)c(F)c1 | 73 nM (active)
17 | O=S(=O)(c1ccc2c(c1)OCO2)N1CCN(S(=O)(=O)c2c(F)cccc2F)CC1 | 708 nM (active)
18 | Cn1c2cc(B(O)O)sc2c2cnn(Cc3ccccc3F)c(=O)c21 | 15800 nM (active)
19 | COC(=O)c1cc2c(s1)c1cnn(Cc3ccccc3F)c(=O)c1n2C | 355 nM (active)
20 | COc1cc(F)c(S(=O)(=O)N2CCN(S(=O)(=O)c3ccc4c(c3)OCCO4)CC2)c(F)c1 | 562 nM (active)

Row | Structure (SMILES) | Potency
21 | C[C@H]1CN(S(=O)(=O)c2c(F)cccc2F)CCN1S(=O)(=O)c1ccc2c(c1)OCCO2 | 5010 nM (active)
22 | Cn1c2ccsc2c2cnn(Cc3ccccc3F)c(=O)c21 | 2510 nM (active)
23 | Cn1c2cc(C#N)sc2c2cnn(Cc3ccc(F)cc3)c(=O)c21 | 282 nM (active)
24 | O=S(=O)(c1ccc(F)cc1)N1CCN(S(=O)(=O)c2ccc3c(c2)OCCO3)CC1 | 199 nM (active)
25 | CCCc1cc(F)c(S(=O)(=O)N2CCN(S(=O)(=O)c3ccc4c(c3)OCCO4)CC2)cc1F | 8910 nM (active)
26 | CC(C)c1cc2c(s1)c1cnn(Cc3ccccc3F)c(=O)c1n2C | 1410 nM (active)
27 | CSc1cc2c(s1)c1cnn(Cc3ccccc3F)c(=O)c1n2C | 708 nM (active)
28 | COc1ccc(S(=O)(=O)N2CCN(S(=O)(=O)c3c(F)cccc3F)CC2)cc1 | inactive and 141 nM (active)
29 | Cc1cc2c(s1)c1cnn(Cc3c(F)cccc3F)c(=O)c1n2C | 141 nM (active)
30 | Cn1c2cc(C#N)sc2c2cnn(Cc3ccccc3F)c(=O)c21 | 355 nM (active)
31 | Cc1cc2c(s1)c1cnn(Cc3cccc(Cl)c3)c(=O)c1n2C | 355 nM (active)
32 | Cn1c2ccsc2c2cnn(Cc3ccc(F)cc3)c(=O)c21 | 562 nM (active)
33 | CC(=O)Nc1ccc(S(=O)(=O)N2CCN(S(=O)(=O)c3ccc4c(c3)OCCO4)CC2)cc1 | 919 nM (active)
34 | O=C1CN(S(=O)(=O)c2ccc3c(c2)OCCO3)CCN1S(=O)(=O)c1c(F)cccc1F | 2820 nM (active)
35 | O=C(N1CCc2ccc(S(=O)(=O)N3CCN(S(=O)(=O)c4ccc5c(c4)OCCO5)CC3)cc2C1)C(F)(F)F | 1120 nM (active)
36 | CN1CCOc2ccc(S(=O)(=O)N3CCN(S(=O)(=O)c4c(F)cccc4F)CC3)cc21 | 3.55 µM (active) and 708 nM (active)
37 | Cn1c2cc(C=O)sc2c2cnn(Cc3ccccc3F)c(=O)c21 | 282 nM (active)
38 | Cn1c2cc(C(=O)O)sc2c2cnn(Cc3ccccc3F)c(=O)c21 | 8910 nM (active)
39 | O=S(=O)(c1ccc2c(c1)OCCO2)N1CCN(S(=O)(=O)c2c(F)cccc2F)CC1 | 1 µM (active) and 562 nM (active)
40 | COCCCc1cc(F)c(S(=O)(=O)N2CCN(S(=O)(=O)c3ccc4c(c3)OCCO4)CC2)cc1F | 3160 nM (active)
